# Reference: PMC7862700, “An all-to-all approach to the identification of sequence-specific readers for epigenetic DNA modifications on cytosine”
# Experiments:
# Assay in all cases: DAPPL (digital affinity profiling via proximity ligation, sequencing); 10 mM Tris-HCl pH 7.5, 50 mM NaCl, 1 mM DTT, 4% glycerol, room temperature, 30 min; GST-TFs on glutathione beads, 16-mer random dsDNA library, 0.1% formaldehyde crosslink after washing; high values mean tight binding
# Conditions in all cases: protein: recombinant; tags: N-terminal GST; dsDNA, one strand shown
# FLI1 = target: T1, FLI1 (Homo sapiens, UniProt Q01543 1-452)
# T1 sequence: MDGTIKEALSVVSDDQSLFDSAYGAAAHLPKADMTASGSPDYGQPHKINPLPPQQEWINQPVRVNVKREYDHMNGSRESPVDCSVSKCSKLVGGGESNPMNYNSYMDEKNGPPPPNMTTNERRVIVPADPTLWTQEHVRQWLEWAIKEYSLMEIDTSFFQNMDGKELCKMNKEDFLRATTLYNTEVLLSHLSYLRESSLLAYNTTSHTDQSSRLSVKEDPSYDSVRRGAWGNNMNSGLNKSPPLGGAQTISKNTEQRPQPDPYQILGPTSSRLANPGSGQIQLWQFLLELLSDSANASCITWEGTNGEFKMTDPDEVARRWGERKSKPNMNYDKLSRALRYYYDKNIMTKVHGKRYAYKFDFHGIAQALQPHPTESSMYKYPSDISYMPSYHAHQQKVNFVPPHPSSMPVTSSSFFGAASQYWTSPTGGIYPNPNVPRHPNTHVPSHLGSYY
# Method in brief: (§1)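 Pools were built from human transcription factors expressed in yeast as GST fusions, captured on glutathione beads and DNA-barcoded, along with a tag-only sample. Incubation with 200 nmole of a 16-mer random double-stranded DNA library lasted 30 min at room temperature in Tris/NaCl/DTT/glycerol buffer, and was followed by washing, 0.1% formaldehyde crosslinking, proximity ligation, PCR amplification and Illumina NextSeq500 sequencing. Binding signal is the quotient of each hexamer's read frequency for a factor and its frequency for the tag-only sample.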
# ELK1 = target: T2, ELK1 (Homo sapiens, UniProt P19419 1-428)
# T2 sequence: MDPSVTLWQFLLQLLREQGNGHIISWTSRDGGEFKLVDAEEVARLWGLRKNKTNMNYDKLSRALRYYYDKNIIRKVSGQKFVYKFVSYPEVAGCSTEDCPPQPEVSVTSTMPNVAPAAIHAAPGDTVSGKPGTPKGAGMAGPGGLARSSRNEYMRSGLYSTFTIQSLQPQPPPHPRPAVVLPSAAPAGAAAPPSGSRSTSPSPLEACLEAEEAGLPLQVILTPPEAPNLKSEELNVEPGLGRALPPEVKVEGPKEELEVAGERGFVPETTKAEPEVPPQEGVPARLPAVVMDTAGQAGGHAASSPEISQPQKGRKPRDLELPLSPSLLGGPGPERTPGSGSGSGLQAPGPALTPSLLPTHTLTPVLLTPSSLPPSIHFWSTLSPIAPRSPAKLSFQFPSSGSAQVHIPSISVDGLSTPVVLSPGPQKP
# Method in brief: as §1
# GABPA = target: T3, GABPA (Homo sapiens, UniProt Q06546 1-454)
# T3 sequence: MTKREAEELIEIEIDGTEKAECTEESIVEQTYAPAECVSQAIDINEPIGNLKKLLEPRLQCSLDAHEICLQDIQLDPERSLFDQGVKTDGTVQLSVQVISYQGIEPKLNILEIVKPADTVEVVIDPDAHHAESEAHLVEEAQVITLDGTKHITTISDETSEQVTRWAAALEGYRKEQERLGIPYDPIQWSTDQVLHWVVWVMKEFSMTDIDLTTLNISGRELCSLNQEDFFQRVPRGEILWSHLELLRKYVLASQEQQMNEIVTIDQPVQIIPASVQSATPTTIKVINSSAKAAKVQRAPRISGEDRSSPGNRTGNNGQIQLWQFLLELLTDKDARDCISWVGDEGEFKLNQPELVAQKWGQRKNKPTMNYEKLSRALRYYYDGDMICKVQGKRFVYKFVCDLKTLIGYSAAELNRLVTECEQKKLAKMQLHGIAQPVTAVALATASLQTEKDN
# Method in brief: as §1
# ERG = target: T4, ERG (Homo sapiens, UniProt P11308 1-479)
# T4 sequence: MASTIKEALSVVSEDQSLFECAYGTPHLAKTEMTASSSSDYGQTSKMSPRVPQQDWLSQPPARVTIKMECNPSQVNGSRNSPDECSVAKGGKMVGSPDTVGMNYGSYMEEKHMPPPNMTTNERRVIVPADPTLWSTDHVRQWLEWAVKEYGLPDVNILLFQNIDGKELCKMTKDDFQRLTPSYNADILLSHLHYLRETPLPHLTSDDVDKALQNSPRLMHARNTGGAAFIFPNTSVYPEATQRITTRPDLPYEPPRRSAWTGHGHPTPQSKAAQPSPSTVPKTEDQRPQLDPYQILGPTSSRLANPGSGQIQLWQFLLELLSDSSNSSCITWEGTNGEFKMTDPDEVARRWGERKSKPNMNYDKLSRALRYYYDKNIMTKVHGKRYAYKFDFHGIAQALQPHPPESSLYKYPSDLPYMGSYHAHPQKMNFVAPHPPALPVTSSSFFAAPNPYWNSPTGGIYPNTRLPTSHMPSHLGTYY
# Method in brief: as §1
# ELF1 = ELF1 (Homo sapiens, UniProt P32519 1-619)
# Method in brief: as §1
# EHF = target: T5, EHF (Homo sapiens, UniProt Q9NZC4 1-300)
# T5 sequence: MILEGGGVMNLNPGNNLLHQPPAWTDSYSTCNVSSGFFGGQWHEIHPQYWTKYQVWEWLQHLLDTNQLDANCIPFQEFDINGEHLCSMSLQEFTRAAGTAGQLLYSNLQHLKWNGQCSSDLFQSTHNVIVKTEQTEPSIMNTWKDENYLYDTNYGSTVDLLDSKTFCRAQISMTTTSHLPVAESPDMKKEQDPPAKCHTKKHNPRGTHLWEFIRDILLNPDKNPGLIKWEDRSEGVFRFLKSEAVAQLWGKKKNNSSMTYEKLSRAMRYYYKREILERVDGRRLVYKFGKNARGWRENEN
# Method in brief: as §1
# SPI1 = SPI1 (Homo sapiens, UniProt P17947 1-270)
# Method in brief: as §1
# SPIB = SPIB (Homo sapiens, UniProt Q01892 1-262)
# Method in brief: as §1
# ELK3 = target: T6, ELK3 (Homo sapiens, UniProt P41970 1-407)
# T6 sequence: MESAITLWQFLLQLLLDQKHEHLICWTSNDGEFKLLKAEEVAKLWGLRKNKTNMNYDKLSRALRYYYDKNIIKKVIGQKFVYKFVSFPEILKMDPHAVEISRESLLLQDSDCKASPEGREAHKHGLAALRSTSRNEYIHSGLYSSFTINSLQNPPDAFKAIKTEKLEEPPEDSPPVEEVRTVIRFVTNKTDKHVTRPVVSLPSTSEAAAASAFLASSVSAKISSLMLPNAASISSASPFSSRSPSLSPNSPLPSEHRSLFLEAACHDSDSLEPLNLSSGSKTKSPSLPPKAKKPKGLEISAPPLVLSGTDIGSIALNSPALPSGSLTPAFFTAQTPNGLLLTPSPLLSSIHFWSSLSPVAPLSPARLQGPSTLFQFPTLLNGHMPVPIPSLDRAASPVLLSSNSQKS
# Method in brief: as §1
# ELF1, sequence (P32519 whole entry): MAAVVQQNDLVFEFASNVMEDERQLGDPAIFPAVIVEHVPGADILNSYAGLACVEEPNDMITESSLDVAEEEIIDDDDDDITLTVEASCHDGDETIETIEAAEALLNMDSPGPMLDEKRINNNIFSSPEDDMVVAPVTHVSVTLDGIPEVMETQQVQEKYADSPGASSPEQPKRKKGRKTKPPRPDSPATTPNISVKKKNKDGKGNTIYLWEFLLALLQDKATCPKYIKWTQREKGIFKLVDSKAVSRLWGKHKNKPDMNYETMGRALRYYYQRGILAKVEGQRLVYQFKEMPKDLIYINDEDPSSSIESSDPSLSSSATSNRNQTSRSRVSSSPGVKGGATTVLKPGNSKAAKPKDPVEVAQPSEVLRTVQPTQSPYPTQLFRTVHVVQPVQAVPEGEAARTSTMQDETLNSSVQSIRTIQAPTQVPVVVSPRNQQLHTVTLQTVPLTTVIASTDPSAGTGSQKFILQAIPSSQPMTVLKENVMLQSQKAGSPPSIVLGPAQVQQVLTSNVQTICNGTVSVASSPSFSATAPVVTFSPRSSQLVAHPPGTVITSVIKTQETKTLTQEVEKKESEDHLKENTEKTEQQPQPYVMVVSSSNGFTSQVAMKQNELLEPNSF
# SPIB, sequence (Q01892 whole entry): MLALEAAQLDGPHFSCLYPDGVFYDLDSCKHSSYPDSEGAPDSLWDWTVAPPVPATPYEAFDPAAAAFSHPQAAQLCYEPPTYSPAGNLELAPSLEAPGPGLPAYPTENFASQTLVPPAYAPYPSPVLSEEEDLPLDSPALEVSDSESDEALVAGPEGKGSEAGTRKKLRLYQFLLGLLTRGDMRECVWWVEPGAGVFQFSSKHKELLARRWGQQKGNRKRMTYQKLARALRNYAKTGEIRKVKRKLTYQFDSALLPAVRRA
sequence,measurement,setting,value
ACTTAA,binding signal,FLI1,"1.17 fold enrichment (6-mer frequency, TF over GST control)"
same,binding signal,ELK1,"1.23 fold enrichment (6-mer frequency, TF over GST control)"
same,binding signal,GABPA,"1.22 fold enrichment (6-mer frequency, TF over GST control)"
same,binding signal,ERG,"1.11 fold enrichment (6-mer frequency, TF over GST control)"
same,binding signal,ELF1,"1.18 fold enrichment (6-mer frequency, TF over GST control)"
same,binding signal,EHF,"1.31 fold enrichment (6-mer frequency, TF over GST control)"
same,binding signal,SPI1,"1.24 fold enrichment (6-mer frequency, TF over GST control)"
same,binding signal,SPIB,"1.18 fold enrichment (6-mer frequency, TF over GST control)"
same,binding signal,ELK3,"1.24 fold enrichment (6-mer frequency, TF over GST control)"
